In PubChem BioAssay (NCATS):
Records with an inconclusive call do not appear. Activity calls are given as the source filed them. Unless noted, the call rests on the fitted dose curve.

Legend:
[1] = qHTS for Inhibitors of the Functional Ribonucleoprotein Complex (vRNP) of Lassa (LASV) Arenavirus: LASV Primary Screen - GLuc reporter signal (AID 1347082; calls by dose curve; tested in HEK293 reporter line; further: nearly all actives have a fitted effect of over 60% in size; further: potency means the concentration at half of the fitted maximal effect; on activity change, negative = inhibition: on the % scale 0 is the no-effect control and ±100 the full control effect)
[2] = qHTS for Inhibitors of the Functional Ribonucleoprotein Complex (vRNP) of Lassa (LASV) Arenavirus: Viability assay - alamar blue signal for LASV Primary Screen (AID 1347083; calls by dose curve; tested in HEK293 reporter line; further: nearly all actives have a fitted effect of over 80% in size; further: potency means the concentration at half of the fitted maximal effect)
[3] = qHTS for Inhibitors of the Functional Ribonucleoprotein Complex (vRNP) of Lymphocytic Choriomeningitis Arenaviruses (LCMV): Viability assay - alamar blue signal for LCMV Primary Screen (AID 1347085; calls by dose curve; tested in HEK293 reporter line; further: nearly all actives have a fitted effect of over 80% in size; further: potency means the concentration at half of the fitted maximal effect)
[4] = target: Nucleoprotein (Lymphocytic choriomeningitis virus (strain Armstrong)) (UniProt P09992); test: qHTS for Inhibitors of the Functional Ribonucleoprotein Complex (vRNP) of Lymphocytic Choriomeningitis Arenaviruses (LCMV): LCMV Primary Screen - GLuc reporter signal (AID 1347086); further: nearly all actives have a fitted effect of over 70% in size; further: potency means the concentration at half of the fitted maximal effect; on activity change, negative = inhibition: on the % scale 0 is the no-effect control and ±100 the full control effect
[5] = Cytotoxicity counterscreen for inhibitors of SARS-CoV-2 cell entry (AID 1645845); further: nearly all actives have a fitted effect of over 50% in size; further: potency means the concentration at half of the fitted maximal effect
Outline: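 ATP-content luminescence (ATPLite 1step, 15 min RT) read after 48 h compound exposure of Expi293F cells stably expressing human ACE2; normalized to cells-only wells and media-only wells.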

[6] = test system: CRL-7250; test: qHTS assay to identify novel small-molecules to repurpose for Merkel cell carcinoma treatment (AID 1296009; active means well fitted inhibition curve with a large enough effect; further: nearly all actives have a fitted effect of over 60% in size); details: MCC and control cell lines, CellTiter-Glo viability, 72 h; series mostly up to 92 µM
Outline: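 Cell viability measured by CellTiter-Glo following 72 hr compound treatment at 37 degree celsius, with NPC and MIPE libraries tested in 8- and 11-point concentration series.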

[7] = Confirmatory qHTS for VERO E6 Cytotoxicity Assay: Counterscreen for SARS-CoV-2 CPE Assay (AID 1508605); further: on the % scale 0 is the no-effect control and ±100 the full control effect; nearly all actives have a fitted effect of over 60% in size
[8] = Confirmatory qHTS for activators (rescue) of SARS-CoV-2 Cytopathic Effect (CPE) (AID 1508606); further: nearly all actives have a fitted effect of over 70% in size; further: potency means the concentration at half of the fitted maximal effect
[9] = qHTS Assay for Lipid Storage Modulators (AID 1519); details: Drosophila S3 cells, BODIPY lipid droplet/cell ratio, laser cytometry, cells loaded with oleic acid; on activity change, negative = inhibition: on the % scale 0 is the no-effect control and ±100 the full control effect
Outline: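 Cells seeded at 5,000 per well were treated with compounds over a concentration series and loaded with oleic acid (400 uM, as added). Lipid droplet fluorescence (488 nm excitation, 500-530 nm channel) was read by laser-scanning cytometry and normalized to 20 uM Triacsin C.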

[10] = qHTS profiling of the MIPE4 collection as inhibitors of Plasmodium falciparum (3D7) proliferation (AID 743344; call rule not given here;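 further: scaled between DMSO vehicle wells and 0.29 µM artemisinin as full inhibition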); details: P. falciparum 3D7 in erythrocytes, SYBR Green DNA fluorescence, 72 h; at 28.5 µM (top of the series) unless noted
Outline: (§1)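 Parasite DNA was quantified by SYBR Green I fluorescence (ex 485, em 535 nm) after overnight lysis in saponin/Triton buffer at room temperature. Cultures at 0.3% parasitemia and 2.5% hematocrit were first exposed to compound for 72 h at 37 C; signals were normalised to artemisinin (0.29 uM) and vehicle wells.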

[11] = qHTS profiling of the MIPE4 collection as inhibitors of Plasmodium falciparum (DD2) proliferation (AID 743345; call rule not given here); details: P. falciparum Dd2 in erythrocytes, SYBR Green DNA, 72 h; at 28.5 µM (top of the series) unless noted
Outline: as §1

[12] = qHTS profiling of the MIPE4 collection as inhibitors of Plasmodium falciparum (DD2) proliferation (Rep 2) (AID 743346; call rule not given here); details: P. falciparum Dd2 in erythrocytes, SYBR Green DNA, 72 h; at 28.5 µM (top of the series) unless noted
Outline: as §1

[13] = Primary qHTS for inhibitors of SARS-S pseudo-typed particle cell entry (AID 1479145); further: nearly all actives have a fitted effect of over 45% in size; on activity change, negative = inhibition: on the % scale 0 is the no-effect control and ±100 the full control effect
[14] = Primary qHTS for Huh7 cytotoxicity: counterscreen for inhibitors of MERS-S pseudotyped particle cell entry (AID 1479147); details: outcome: dose series up to 57.1 µM unless noted
[15] = Primary qHTS for inhibitors of MERS-S pseudo-typed particle cell entry (AID 1479149); further: nearly all actives have a fitted effect of over 60% in size
[16] = Primary qHTS for Vero E6 cytotoxicity: counterscreen for inhibitors of SARS-S pseudo-typed particle cell entry (AID 1479150); details: outcome: dose series up to 57.1 µM unless noted
[17] = Primary qHTS to identify inhibitors of SARS-CoV-2 cell entry (AID 1645846); details: activity change, negative = inhibition: at 57.1 µM (top of the series) unless noted; further: nearly all actives have a fitted effect of over 45% in size; further: potency means the concentration at half of the fitted maximal effect
Outline: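 Inhibition of spike-mediated entry was scored in human ACE2-transfected Expi293F cells. Particles were MLV-pseudotyped with Wuhan-Hu-1 S carrying a 19-aa C-terminal deletion; signal was luciferase after two days, scaled between spike PP and fusion-protein-free PP.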

Nucleoprotein (Lymphocytic choriomeningitis virus (strain Armstrong)), sequence (P09992 whole entry, looked up): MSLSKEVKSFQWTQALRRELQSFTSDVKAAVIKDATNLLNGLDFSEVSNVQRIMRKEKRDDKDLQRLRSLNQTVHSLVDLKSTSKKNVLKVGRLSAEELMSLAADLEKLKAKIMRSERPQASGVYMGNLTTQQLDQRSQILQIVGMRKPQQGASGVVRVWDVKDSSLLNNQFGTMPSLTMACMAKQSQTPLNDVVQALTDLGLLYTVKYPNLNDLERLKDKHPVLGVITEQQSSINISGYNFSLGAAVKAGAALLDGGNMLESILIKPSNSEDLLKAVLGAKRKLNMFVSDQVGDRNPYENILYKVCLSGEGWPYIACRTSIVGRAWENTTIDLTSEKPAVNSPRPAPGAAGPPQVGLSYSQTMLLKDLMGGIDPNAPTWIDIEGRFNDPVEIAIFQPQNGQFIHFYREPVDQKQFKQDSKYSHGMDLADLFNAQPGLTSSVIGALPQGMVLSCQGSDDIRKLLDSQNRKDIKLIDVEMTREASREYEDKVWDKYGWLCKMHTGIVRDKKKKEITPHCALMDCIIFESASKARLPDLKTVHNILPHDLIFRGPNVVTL

COC(=O)N1CCN(Cc2cccc(NC(=O)Nc3ccc(C)nc3)c2F)CC1
inactive: Potency [1] | Potency [2] | Potency [3] | Potency [4] | Potency [5] | Potency [6]

COc1c(O)cc2c(c1O)[C@@H]1O[C@H](CO)[C@@H](O)[C@H](O)[C@H]1OC2=O
inactive: Potency [1] | Potency [2] | Potency [3] | Potency [4] | Potency [6]

Cc1ccc(C2=Nc3ccc(Cl)cc3OC2)cc1
inactive: Potency [1] | Potency [2] | Potency [3] | Potency [4] | Potency [5] | Potency [6]

Cc1ccc(Nc2cc(-c3cccc(N4C(=O)c5ccccc5C4=O)c3)ncn2)cc1NS(C)(=O)=O
inactive: Potency [1] | Potency [2] | Potency [3] | Potency [4] | Potency [6]
active: Potency [5] 31.6 µM

CC(C)(O)[C@H]1CC[C@@](C)([C@H]2[C@@H](O)C[C@@]3(C)[C@@H]4C[C@H](O[C@@H]5O[C@H](CO)[C@@H](O)[C@H](O)[C@@H]5O)[C@H]5C(C)(C)[C@@H](O[C@@H]6OC[C@@H](O)[C@H](O)[C@@H]6O)CC[C@@]56C[C@@]46CC[C@]23C)O1
inactive: Potency [1] | Potency [2] | Potency [3] | Potency [4] | Potency [6]

CNC(=O)c1ccc(-c2cnc3ncc(Cc4ccc5ncccc5c4)n3n2)cc1F
inactive: Potency [1] | Potency [2] | Potency [3] | Potency [4] | Potency [5] | Potency [6]

c1ccc(CNc2nc(N3CCOc4ccccc43)nc3c2CCCC3)cc1
inactive: Potency [1] | Potency [2] | Potency [3] | Potency [4] | Potency [5] | Potency [6]

NC(=O)NN=Cc1ccc([N+](=O)[O-])o1
inactive: Potency [1] | Potency [2] | Potency [3] | Potency [4] | Potency [6]

CN1CCC(COc2cnc(-c3cccc(Cn4nc(-c5cccc(C#N)c5)ccc4=O)c3)nc2)CC1
inactive: Potency [5] | Potency [6]
active: Potency [1] 5.44 µM | Potency [2] 0.153 µM | Potency [3] 0.0611 µM | Potency [4] 0.685 µM

CCOC(=O)c1c(CSc2ccccc2)n(C)c2cc(Br)c(O)c(CN(C)C)c12
inactive: Potency [1] | Potency [2] | Potency [3] | Potency [4] | Potency [7] | Potency [5] | Potency [6]
active: Potency [8] 11.2 µM

O=C(NNC(=O)c1ccc(CNS(=O)(=O)c2ccc(F)c(Cl)c2)cc1)c1ccccc1
inactive: Potency [1] | Potency [2] | Potency [3] | Potency [4] | Potency [6]

CN1[C@H]2CC(OC(=O)[C@@H](CO)c3ccccc3)C[C@H]1[C@H]1O[C@H]12 (stereo partly specified)
72.3%: parasite growth, % of control (lower = inhibition) [12]
inactive: activity change, negative = inhibition ([9]; at 25.7 µM (top of the series)) -0.085% | Potency [1] | Potency [2] | Potency [3] | Potency [4] | Potency [6]
96.6%: parasite growth, % of DMSO control [10]
107%: parasite growth remaining, % of DMSO control (lower = more inhibition) [11]
9.59%: max response ([9]; measured here: cell count channel max response)
10.6%: max response ([9]; measured here: lipid channel max response)

OC[C@H]1O[C@@H](Oc2cc(O)cc(C=Cc3ccc(O)cc3)c2)[C@H](O)[C@@H](O)[C@H]1O
inactive: Potency [1] | Potency [2] | Potency [3] | Potency [4] | Potency [6]

CN(C)CC(=O)N1CCC(c2ccc(NC(=O)c3ncc(C#N)[nH]3)c(C3=CCCCC3)c2)CC1
inactive: Potency [1] | Potency [2] | Potency [3] | Potency [4] | Potency [5] | Potency [6]

CN1C(C(=O)Nc2ccccn2)=C(O)c2sc(Cl)cc2S1(=O)=O
inactive: Potency [13] | outcome [14] | Potency [15] | outcome [16] | Potency [5] | Potency [6]
2.28%: activity change, negative = inhibition [17]
active: Potency [1] 24.3 µM | Potency [2] 15.3 µM | Potency [3] 24.3 µM | Potency [4] 15.3 µM

CC(=O)O[C@]1(C(C)=O)CC[C@H]2[C@@H]3C=C(C)C4=CC(=O)CC[C@]4(C)[C@@H]3CC[C@@]21C
inactive: Potency [1] | Potency [2] | Potency [3] | Potency [4] | Potency [6]

COC1=C(OC)C(=O)C(CC=C(C)CCC=C(C)CCC=C(C)CCC=C(C)CCC=C(C)CCC=C(C)CCC=C(C)CCC=C(C)CCC=C(C)CCC=C(C)C)=C(C)C1=O
inactive: Potency [1] | Potency [2] | Potency [3] | Potency [4] | outcome [13] inactive [at 5.34 µM] | outcome [14] inactive [at 5.34 µM] | outcome [15] inactive [at 5.34 µM] | outcome [16] inactive [at 5.34 µM] | outcome [5] inactive [at 5.25 µM] | outcome [17] inactive [at 5.25 µM] | Potency [6]

CCc1nc(-c2cccc(C)c2)c(-c2ccnc(NC(=O)c3ccccc3)c2)s1
inactive: Potency [1] | Potency [2] | Potency [3] | Potency [4] | Potency [8] | Potency [5] | Potency [6]
active: Potency [17] 25.1 µM
